Compound activity (PubChem BioAssay)
Cruzain noTriton: qHTS Assay for Promiscuous and Specific Inhibitors of Cruzain (without detergent). Cruzipain (Trypanosoma cruzi), P25779. purified cruzain, Z-FR-AMC fluorescence, no detergent. actives 2.3% (n = 200,000). Potency, µM, hits mostly inhibitors; note: nearly all actives have a fitted effect of over 40% in size
Target sequence (P25779 123-467 limits assumed): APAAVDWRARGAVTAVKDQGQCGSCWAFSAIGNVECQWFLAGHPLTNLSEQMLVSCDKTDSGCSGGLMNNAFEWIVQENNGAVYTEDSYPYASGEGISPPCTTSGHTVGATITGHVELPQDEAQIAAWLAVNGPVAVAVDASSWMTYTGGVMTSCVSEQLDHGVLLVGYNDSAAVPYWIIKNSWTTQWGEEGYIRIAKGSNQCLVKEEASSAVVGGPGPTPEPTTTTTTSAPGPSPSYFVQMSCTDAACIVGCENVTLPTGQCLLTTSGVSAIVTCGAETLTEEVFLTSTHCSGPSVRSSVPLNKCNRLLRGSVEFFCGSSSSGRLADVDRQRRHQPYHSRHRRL
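Detergent-free condition (0.00005% Triton X-100) in acetate buffer pH 5.5 with DTT. 1.5 nM enzyme and compound were pre-mixed 15 min, then 2 uM Z-FR-AMC substrate added; reaction progress from fluorescence change between first and third reads (60 s).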
Cruzain Triton: qHTS Assay for Promiscuous and Specific Inhibitors of Cruzain (with detergent). Cruzipain (Trypanosoma cruzi), P25779. purified cruzain, Z-FR-AMC fluorescence, 0.01% Triton. Potency, µM, usual class: inhibitors. actives 0.43% (n = 200,000). AID 1478, 2009; note: nearly all actives have a fitted effect of over 40% in size
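Z-FR-AMC hydrolysis (2 uM substrate) by cruzain (1.5 nM) monitored kinetically at ex 360/em 450 nm after 15 min room-temperature compound exposure; 0.01% Triton X-100, pH 5.5, 5 mM DTT.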
Numbers stand for hits; – = inactive; ? = inconclusive. Hits are enriched below; roughly 2.5% of the tested compounds scored in any of these assays. Calls come from the whole dose curve; as a rule, active = well fitted curve in the direction sought with a large enough effect; inconclusive = small, poorly fitted or top-dose-only effect, or another doubt; inactive = no such curve, though single readings can be large; an effect the other way counts as inactive or inconclusive.

SMILES	Cruzain noTriton	Cruzain Triton
COc1ccc2cc3cc(C(=O)Nc4ccccc4C)oc3nc2c1	–	–
O=C(Cn1c(C(=O)N2CCN(C3CCCCC3)CC2)cc2sccc21)c1ccccc1	–	–
COc1cc(NC(=O)COC(=O)C2CC2)c(C)cc1[N+](=O)[O-]	–	–
Cc1ccc(/C=C2\SC(=S)N(CC(=O)Nc3ncc(Cc4ccccc4Cl)s3)C2=O)cc1	3.2µM	–
O=C1c2cccc3c(N4CCOCC4)c([N+](=O)[O-])cc(c23)C(=O)N1c1cccc2ccccc12	12.6µM	–
COc1ccc(-c2nc3c4ccccc4n(CC(=O)N4CCN(c5ccccc5F)CC4)c(=O)n3n2)cc1	–	–
Cc1ccc(C(=O)Oc2oc(-c3ccco3)nc2C=Nc2ccccc2)cc1	13µM	10µM
CCCCOc1ccc(/C=C/C(=O)Nc2ccc(C(N)=O)cc2)cc1	16µM	–
CCc1cccc(C)c1NC(=O)CCn1c(=O)c2cccn2c2ccccc21	?	–
Cc1onc(-c2c(F)cccc2Cl)c1C(=O)OCC(=O)NC(c1ccccc1)c1ccccc1	32µM	–
CC(=O)N1CCc2cc(Br)cc(S(=O)(=O)NCCc3ccc(Cl)cc3)c21	–	–
CCCCN(C)CCNC(=O)c1ccc2c(=O)n(CCc3ccccc3)c(=O)[nH]c2c1	–	–
O=S(=O)(c1ccc(Br)cc1)c1nc(-c2ccco2)oc1SCc1ccccc1Cl	–	–
C[C@H](c1ccccc1)N1CCN([C@@H](C)c2ccccc2)CC1	–	–
Cc1cccc(N2CCN(C(=O)c3cc4c(=O)[nH]c5ccc(C)cc5c4s3)CC2C)c1 (configuration not stated)	–	–
Cn1cccc1/C=N/NC(=O)c1cc(-c2cccs2)nc2ccccc12	–	–
COc1cc2c(cc1OC)C1N(CC2)C(=O)CCC12C(=O)CCCC2=O (configuration not stated)	–	–
O=C(NCc1ccc(Cl)cc1)c1ccc2c(c1)NC(=O)C(CS(=O)(=O)Cc1ccccc1Cl)N2 (configuration not stated)	25µM	–
COc1ccc(Cl)cc1NC(=O)C/C(C)=N/NC(=O)CC#N	–	–
Cc1cccc(C)c1NC(=O)c1nc(S(C)(=O)=O)ncc1N(Cc1ccc(C(C)(C)C)cc1)Cc1ccco1	–	–
Cc1[nH]n(-c2ccccc2)c(=O)c1C(C[N+](=O)[O-])c1ccc(Cl)cc1 (configuration not stated)	–	–
CCN(CC)S(=O)(=O)c1cc(C(=O)OCC(=O)c2ccc3c(c2)NC(=O)CO3)ccc1Cl	–	–
COc1cc2c(cc1NC(=O)C(C)N1CCN(S(=O)(=O)c3ccccc3[N+](=O)[O-])CC1)oc1ccccc12 (configuration not stated)	0.79µM	–
O=C(c1ccco1)N1CCN(c2c(-c3ccccc3)c3cc(Cl)ccc3[nH]c2=O)CC1	?	–
O=C1N=C(N2CCN(c3ccccc3)CC2)S/C1=C/c1cccs1	–	–
SMILES	Cruzain noTriton	Cruzain Triton
COc1cccc(-c2cc(C(=O)Nc3ccc4c(c3)OCCO4)c3ccccc3n2)c1	?	–
O=C(Nc1nnc(SCc2ccc(F)cc2)s1)c1ccco1	–	–
COc1ccc(COc2cc(-c3cccc(OC)c3)nc3ccc(NC(=O)c4ccccc4)cc23)cc1	7.9µM	–
O=[N+]([O-])c1cc(S(=O)(=O)C(F)(F)F)ccc1Sc1nc2ccccc2s1	25µM	–
O=C(Nc1ccc(-c2nc3ccccc3s2)c(O)c1)C1=COCCO1	?	15.8µM
CC1=N/C(=C/c2ccc([N+](=O)[O-])cc2)C(=O)N1c1ccc(Cl)cc1Cl	–	–
CCOC(=O)c1ccc(NC2=CC(c3ccc(O)c(OCC)c3)N(c3ccc(C(=O)OCC)cc3)C2=O)cc1 (configuration not stated)	–	–
O=C(NC(=S)Nc1cccc(Cl)c1N1CCCCC1)c1ccc2c(c1)OCCO2	12.6µM	–
O=[N+]([O-])c1cccc(/C=N\NC2=CS(=O)(=O)C=C2)c1	–	–
O=c1oc2ccc(Br)cc2cc1-c1csc(-c2ccccc2)n1	–	–
O=C(Cn1c(=O)n(-c2ccc(F)cc2)c(=O)c2sc3ccccc3c21)NC1CCCCC1	–	–
Cc1ccc(C)c(NC(=O)c2nc(S(C)(=O)=O)ncc2N(Cc2ccc(C(C)(C)C)cc2)Cc2ccco2)c1	7.94µM	–
CCc1nn(Cc2c(C)cc(C)cc2C)c(=O)c2cc3cc(C)ccc3n12	–	–
COc1ccccc1Nc1sc(C(=O)c2ccc3c(c2)OCO3)c(N)c1S(=O)(=O)c1ccccc1	7.94µM	–
Cc1cccc(N2CCN(C(=O)c3oc(=O)c4ccccc4c3-c3ccccc3)CC2C)c1 (configuration not stated)	–	–
CCOc1ccc(-n2c(/C=C/c3cccc(F)c3)nc3cc(OC)c(OC)cc3c2=O)cc1	–	–
COc1ccc(OC)c(Nc2sc(C(=O)c3ccccc3)c(N)c2S(=O)(=O)c2ccccc2)c1	7.94µM	–
O=C1c2ccccc2C(=O)N1OS(=O)(=O)c1ccccc1	7.94µM	?
CCC(Cn1nnc2ccccc2c1=O)NC(=O)Nc1ccc(C)c(C)c1 (configuration not stated)	–	–
CNS(=O)(=O)c1cccc(C(=O)OCC(=O)/C=C2/N(C)c3ccccc3C2(C)C)c1	–	–
N#C/C(=C/c1ccc(Cl)cc1)c1nc(-c2ccc(Br)cc2)cs1	–	–
COc1ccc(NC(=O)c2cn(-c3ccccc3)nc2-c2ccc(C)cc2)cc1	–	–
Cc1cc(C)cc(N2CCn3c2nc2c3c(=O)n(Cc3c(F)cccc3Cl)c(=O)n2C)c1	–	–
c1ccc(CCN2CCCCCC2)nc1	–	–
O=C1C2C(c3ccccc3)(C(=O)N1c1ccc(Cl)cc1)C2(c1ccccc1)c1ccccc1 (configuration not stated)	25µM	–
SMILES	Cruzain noTriton	Cruzain Triton
COC(=O)c1sc2nc(SCc3cccc(Cl)c3)n(N)c(=O)c2c1C	?	–
O=C(O)c1sc2cc(C(F)(F)F)cnc2c1-c1ccccc1	16µM	?
O=C(O)c1ccc2c(c1)N(Cc1ccc(F)cc1Cl)C(=O)c1ccccc1S2	?	–
CCc1nc2nc(C)cc(Nc3cc(C)ccc3C)n2n1	–	–
Cc1cc(=O)[nH]c2nnc(SCc3c(F)cccc3Cl)n12	–	–
COc1ccc(OC)c(Nc2nc(-c3sc(N)nc3C)cs2)c1	25µM	?
CCOc1c(Cl)cc(CNc2ccc3[nH]c(=O)[nH]c3c2)cc1OC	–	–
COc1cccc(NC(=O)C2C3CCC4C(CCC32)C4(Cl)Cl)c1 (configuration not stated)	–	–
c1ccc2cc(NCNc3ccc4ccccc4c3)ccc2c1	–	–
COc1ccc(/C=C2\SC(=S)N(NC(=O)c3csc4c3CCCC4)C2=O)cc1	7.9µM	–
Cc1cccc(CS(=O)(=O)c2nnc([C@H](Cc3ccccc3)NC(=O)OC(C)(C)C)o2)c1	16µM	16µM
